Results taken from PubChem BioAssay (EPA / NIEHS).
Activity calls are given as the source filed them. The calls were made as follows: active = hit-call score of the fitted dose curve at least 0.9, where 1 is the maximum; inactive = score below 0.9.

Tests used:
Conditions in all cases: mRNA level, 48 h; actives raise or lower the signal
[1] = read-out: Fatty Acid-Binding Protein 1 (FABP1), FABP1 (gene 2168); assay: LTEA_HepaRG_FABP1: Life Technologies and Expression Analysis (LTEA) Assay for Fatty Acid-Binding Protein 1 (FABP1) using HepaRG (AID 2283494)
Procedure, shortened: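 Differentiated human HepaRG cells exposed 48 h in serum-free induction medium to eight half-log concentrations up to 100 uM (0.5% DMSO), duplicate. FABP1 mRNA by qRT-PCR, normalised to ACTB, GAPDH, POLR2A; bidirectional fitting against DMSO.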

[2] = read-out: Cytochrome P450 4A22 (Homo sapiens) (UniProt Q5TCH4); assay: LTEA_HepaRG_CYP4A22: Life Technologies and Expression Analysis (LTEA) Assay for Cytochrome P450 4A22 (CYP4A22) using HepaRG (AID 2283495)
Procedure, shortened: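 Differentiated HepaRG cells in serum-free induction medium exposed 48 h in duplicate to eight half-log concentrations up to 100 uM in 0.5% DMSO. CYP4A22 mRNA quantified by TaqMan qRT-PCR, normalized to ACTB, GAPDH and POLR2A; bidirectional fit versus DMSO.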

[3] = read-out: Cytochrome P450 7A1 (Homo sapiens) (UniProt P22680); assay: LTEA_HepaRG_CYP7A1: Life Technologies and Expression Analysis (LTEA) Assay for Cytochrome P450 7A1 (CYP7A1) using HepaRG (AID 2283496)
Procedure, shortened: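 Gene expression endpoint in human HepaRG liver cells treated for 48 h with test chemicals (up to 100 uM, 0.5% DMSO). Values come from bidirectional concentration-response fitting versus DMSO.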

[4] = read-out: Glutathione S-Transferase (GSTA2), GSTA2 (gene 2939); assay: LTEA_HepaRG_GSTA2: Life Technologies and Expression Analysis (LTEA) Assay for Glutathione S-Transferase (GSTA2) using HepaRG (AID 2283497)
Procedure, shortened: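 Differentiated human HepaRG cells were exposed in duplicate for 48 h in serum-free induction medium, 8 points from 100 uM top in half-log steps, 0.5% DMSO. GSTA2 mRNA was measured by TaqMan qRT-PCR, normalized to ACTB, GAPDH and POLR2A; bidirectional fit versus DMSO.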

[5] = read-out: Glutamate-cysteine ligase catalytic (GCLC), GCLC (gene 2729); assay: LTEA_HepaRG_GCLC: Life Technologies and Expression Analysis (LTEA) Assay for Glutamate-cysteine ligase catalytic (GCLC) using HepaRG (AID 2283498)
Procedure, shortened: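 Differentiated HepaRG cells exposed 48 h in serum-free induction medium, eight-point half-log series topping at 100 uM in 0.5% DMSO, duplicates. GCLC mRNA by qRT-PCR normalized to ACTB, GAPDH and POLR2A, fitted bidirectionally versus DMSO.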

[6] = read-out: growth arrest and DNA damage 45 (GADD45G), GADD45G (gene 10912); assay: LTEA_HepaRG_GADD45G: Life Technologies and Expression Analysis (LTEA) Assay for growth arrest and DNA damage 45 (GADD45G) using HepaRG (AID 2283499)
Procedure, shortened: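 Differentiated human HepaRG cells, 48 h post-plating, exposed 48 h in serum-free induction medium to 8 half-log concentrations (top 100 uM, 0.5% DMSO) in duplicate. GADD45G mRNA measured by Fluidigm TaqMan qRT-PCR, normalized to ACTB, GAPDH, POLR2A; bidirectional fit versus DMSO.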

[7] = read-out: Glutamate-cysteine ligase regulatory (GCLM), GCLM (gene 2730); assay: LTEA_HepaRG_GCLM: Life Technologies and Expression Analysis (LTEA) Assay for Glutamate-cysteine ligase regulatory (GCLM) using HepaRG (AID 2283500)
Procedure, shortened: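 Human liver HepaRG cultures receive test chemicals for 48 hours at up to 100 uM in 0.5% DMSO. GCLM expression is measured by qRT-PCR and analysed for increases or decreases against vehicle.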

[8] = read-out: Heat shock 70 kDa protein 1 (HSPA1A), gene 3303; assay: LTEA_HepaRG_HSPA1A: Life Technologies and Expression Analysis (LTEA) Assay for Heat shock 70 kDa protein 1 (HSPA1A) using HepaRG (AID 2283502)
Procedure, shortened: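 HSPA1A induction in human HepaRG liver cells is measured after 48 h of chemical treatment (100 uM maximum, 0.5% DMSO vehicle). Expression comes from qRT-PCR normalized to endogenous controls.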

[9] = read-out: Hypoxia-inducible factor 1-alpha (Homo sapiens) (UniProt Q16665); assay: LTEA_HepaRG_HIF1A: Life Technologies and Expression Analysis (LTEA) Assay for Hypoxia-inducible factor 1 (HIF1A) Trancription factor using HepaRG (AID 2283503);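 also: HIF1A transcript by TaqMan qRT-PCR normalized to ACTB GAPDH and POLR2A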
Procedure, shortened: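 HepaRG, 48 h exposure, 8-pt half-log series from 100 uM, 0.5% DMSO vehicle, duplicates. Readout: HIF1A transcript by qRT-PCR (Fluidigm array), housekeeping-normalised. Bidirectional curve fit vs DMSO baseline.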

[10] = read-out: Glutathione S-transferase M3 (GSTM3), GSTM3 (gene 2947); assay: LTEA_HepaRG_GSTM3: Life Technologies and Expression Analysis (LTEA) Assay for Glutathione S-transferase M3 (GSTM3) using HepaRG (AID 2283501)
Procedure, shortened: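 Differentiated human HepaRG cells were exposed in duplicate for 48 h in serum-free induction medium, 8 points from 100 uM top in half-log steps, 0.5% DMSO. GSTM3 mRNA was measured by TaqMan qRT-PCR, normalized to ACTB, GAPDH and POLR2A; bidirectional fit versus DMSO.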

Measured: AC50

Chain of Hypoxia-inducible factor 1-alpha (Homo sapiens) (Q16665 whole entry, looked up): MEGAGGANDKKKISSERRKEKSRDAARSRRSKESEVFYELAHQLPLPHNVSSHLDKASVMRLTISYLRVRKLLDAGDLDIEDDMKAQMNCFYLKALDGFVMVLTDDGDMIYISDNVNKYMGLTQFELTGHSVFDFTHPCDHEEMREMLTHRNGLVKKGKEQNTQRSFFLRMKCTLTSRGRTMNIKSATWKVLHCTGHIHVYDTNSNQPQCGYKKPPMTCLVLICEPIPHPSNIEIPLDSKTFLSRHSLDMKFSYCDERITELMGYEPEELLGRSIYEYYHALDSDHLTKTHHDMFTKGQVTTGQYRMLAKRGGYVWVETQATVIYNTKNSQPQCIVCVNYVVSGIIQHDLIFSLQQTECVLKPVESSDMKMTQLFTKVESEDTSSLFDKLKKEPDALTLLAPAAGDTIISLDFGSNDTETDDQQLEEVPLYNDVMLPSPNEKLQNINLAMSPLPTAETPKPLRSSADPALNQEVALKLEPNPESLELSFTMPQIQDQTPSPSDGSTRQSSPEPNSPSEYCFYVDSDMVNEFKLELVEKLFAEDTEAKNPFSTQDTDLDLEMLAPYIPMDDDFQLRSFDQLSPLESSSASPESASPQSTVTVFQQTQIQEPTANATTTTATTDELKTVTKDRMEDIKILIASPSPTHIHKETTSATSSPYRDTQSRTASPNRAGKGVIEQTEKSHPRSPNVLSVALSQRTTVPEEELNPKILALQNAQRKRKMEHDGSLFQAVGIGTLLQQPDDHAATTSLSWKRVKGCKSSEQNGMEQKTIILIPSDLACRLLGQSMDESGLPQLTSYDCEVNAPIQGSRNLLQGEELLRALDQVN

Cc1nccn1-c1ccc(Sc2cccc(C3(C(N)=O)CCOCC3)c2)cc1
active: [1] 11.6 µM | [2] 6.16 µM | [3] 15.1 µM | [4] 10.7 µM | [6] 4.69 µM | [7] 7.4 µM
inactive: [5] | [8] | [9]

CCOc1ccc2[nH]cc(C(=O)NCc3ccccc3)c(=O)c2n1
active: [2] 35.4 µM
inactive: [1] | [3] | [4] | [5] | [6] | [7] | [10] | [8] | [9]

CC(C)CCCCCCOC(=O)C1CCCCC1C(=O)OCCCCCCC(C)C (stereo not drawn)
inactive: [1] | [2] | [3] | [4] | [5] | [6] | [7] | [10] | [8] | [9]

Nc1ccn([C@@H]2O[C@H](CO)[C@@H](O)[C@@H]2O)c(=O)n1
inactive: [1] | [2] | [3] | [4] | [5] | [6] | [7] | [10] | [8] | [9]

CC(C)CC(C)O (stereo not drawn)
inactive: [2] | [3] | [4] | [5] | [6] | [7] | [10] | [8] | [9]

CC(C)C(=O)Nc1ccc([N+](=O)[O-])c(C(F)(F)F)c1
inactive: [5] | [8]
active: [1] 37.9 µM | [2] 41.7 µM | [3] 67.6 µM | [4] 65.8 µM | [6] 85.6 µM | [7] 50 µM | [10] 50 µM

CCCCCCCC/C=C\CCCCCCCC(=O)OC[C@@H](O)[C@H]1OC[C@H](O)[C@H]1O
inactive: [2] | [3] | [4] | [5] | [6] | [7] | [10] | [8] | [9]

CC[C@H](C)C(=O)O[C@H]1C[C@H](O)C=C2C=C[C@H](C)[C@H](CC[C@@H](O)C[C@@H](O)CC(=O)O)[C@H]21
active: [1] 3.68 µM
inactive: [2] | [3] | [4] | [5] | [6] | [7] | [10] | [8] | [9]

CC(=O)c1ccccc1
inactive: [1] | [2] | [3] | [4] | [5] | [6] | [7] | [8] | [9]

NC(N)=O
inactive: [1] | [2] | [3] | [4] | [5] | [6] | [7] | [10] | [8] | [9]

OC[C@H]1O[C@@](CO)(O[C@H]2O[C@H](CO)[C@@H](O)[C@H](O)[C@H]2O)[C@@H](O)[C@@H]1O
inactive: [2] | [3] | [4] | [5] | [6] | [7] | [10] | [8] | [9]

COCc1nnc(-c2ccc[n+]([O-])c2)n1-c1c(Cl)c(Cl)cc2[nH]c(=O)c(=O)[nH]c12
inactive: [1] | [2] | [3] | [4] | [5] | [6] | [7] | [8] | [9]

CCc1cccc(CC)c1N
inactive: [1] | [2] | [3] | [4] | [5] | [6] | [7] | [8] | [9]

CCCCCCCCN(C)C
inactive: [2] | [3] | [4] | [5] | [6] | [7] | [10] | [8] | [9]

CCCCCCOC(=O)CC(CC(=O)OCCCCCC)(OC(=O)CCC)C(=O)OCCCCCC
inactive: [1] | [2] | [3] | [4] | [5] | [6] | [7] | [10] | [8] | [9]

CCCCN1C(=O)[C@@H]([C@H](O)C2CCCCC2)NC(=O)C12CCN(Cc1ccc(Oc3ccc(C(=O)O)cc3)cc1)CC2
active: [1] 2.84 µM | [2] 3.35 µM | [3] 2.15 µM | [4] 2.39 µM | [5] 2.25 µM | [6] 4.63 µM | [8] 1.8 µM
inactive: [7] | [9]

OC[C@H]1O[C@@H]2O[C@H]3[C@H](O)[C@@H](O)[C@@H](O[C@H]4[C@H](O)[C@@H](O)[C@@H](O[C@H]5[C@H](O)[C@@H](O)[C@@H](O[C@H]6[C@H](O)[C@@H](O)[C@@H](O[C@H]7[C@H](O)[C@@H](O)[C@@H](O[C@H]1[C@H](O)[C@H]2O)O[C@@H]7CO)O[C@@H]6CO)O[C@@H]5CO)O[C@@H]4CO)O[C@@H]3CO
inactive: [2] | [3] | [4] | [5] | [6] | [7] | [10] | [8] | [9]

CNC(C)=O
inactive: [1] | [2] | [3] | [4] | [5] | [6] | [7] | [8] | [9]

c1ccc(C(O[C@@H]2CCCN(CCc3ccc4c(c3)OCO4)C2)c2ccccc2)cc1
active: [1] 79.1 µM | [2] 6.12 µM | [3] 83.6 µM | [4] 79.1 µM | [6] 75.3 µM | [10] 90.3 µM | [8] 80.4 µM | [9] 78.3 µM
inactive: [5] | [7]

CCCc1ccccc1
inactive: [1] | [2] | [3] | [4] | [5] | [6] | [7] | [8] | [9]

Cc1ncc([C@@H](CCCCCCc2ccc3c(n2)NCCC3)CC(=O)O)cn1
inactive: [2] | [3] | [4] | [5] | [6] | [7] | [10] | [8] | [9]

O=C(O)c1cccc(C[C@@H]2COc3ccc(OCc4nc5cc(F)ccc5s4)cc3[C@@H]2O)c1
active: [1] 79.3 µM | [2] 90.8 µM | [3] 77.6 µM | [6] 79.5 µM | [8] 89.2 µM | [9] 81.3 µM
inactive: [4] | [5] | [7] | [10]

O=C(O)c1ccc2c(c1)nc(C(=O)NC1CCN(C3CC3)CC1)n2Cc1cc(-c2ccc(Cl)s2)on1
inactive: [1] | [2] | [3] | [4] | [5] | [6] | [7] | [8] | [9]

OC(Cn1cncn1)(Cn1cncn1)c1ccc(F)cc1F
inactive: [1] | [2] | [3] | [4] | [5] | [6] | [7] | [8] | [9]

O=c1[nH]cnc2c1ncn2[C@H]1CC[C@@H](CO)O1
inactive: [1] | [2] | [3] | [4] | [5] | [6] | [7] | [10] | [8] | [9]

CC(C)c1nnc2ccc(-c3ocnc3-c3cc(F)ccc3F)cn12
active: [1] 52.6 µM | [2] 31.8 µM | [3] 25.2 µM | [4] 80.5 µM | [6] 0.0565 µM
inactive: [5] | [7] | [8] | [9]

OCc1ccccc1
inactive: [1] | [2] | [3] | [4] | [5] | [6] | [7] | [10] | [8] | [9]

OCCNCCO
inactive: [2] | [5] | [6] | [7] | [8]
active: [1] 45.6 µM | [3] 50 µM | [4] 63.4 µM | [9] 50 µM

Cn1cc[nH]c1=S
inactive: [2] | [3] | [4] | [5] | [6] | [7] | [10] | [8]

Cc1nc(-c2ccccn2)ncc1C(=O)Nn1cc(C)c2cc(F)ccc21
active: [2] 51.4 µM | [4] 65.5 µM | [9] 81 µM
inactive: [3] | [5] | [6] | [7] | [10] | [8]

CCCCCOC(C)=O
inactive: [1] | [2] | [3] | [4] | [5] | [6] | [7] | [10] | [8] | [9]

OC(CCl)CCl
inactive: [1] | [2] | [3] | [4] | [5] | [6] | [7] | [8] | [9]
